# Bioassay records: PubChem, National Center for Advancing Translational Sciences (NCATS)
# TRHR agonist – agonists of human TRH receptor; activation, % at 2 µM; TRHR cells, calcium flux fluo-8, FDSS agonist mode; AID 493084; actives 0.18% (n = 360,000)
#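 Agonist-mode FDSS calcium read (Ex 480/Em 530, 1 s cycles) in 1536-well TRHR cells with fluo-8 dye, after 10-cycle baseline and 23 nL compound addition; TRH at EC20 (10 nM final) added afterwards for the enhancer phase.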
# D1 antag – antagonists of human D1 dopamine receptor. activity change, negative = inhibition, % at 10 µM. HEK293 TREx D1 cells, calcium flux, dopamine EC80; hits give low values. actives 3.2% (n = 360,000). AID 504652; in the data active = activity change below about -30%
#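 HEK293 T-REx cells expressing inducible, force-coupled D1 receptor; no-wash Ca dye, 30–90 min RT. Cmpd → 180 s read at 1 Hz → EC80 DA → 180 s read.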
# D1 potentiator – potentiators of human D1 dopamine receptor; P21728; HEK293 TREx D1 cells, calcium flux, dopamine EC20 potentiation; potentiation, % at 10 µM; actives 0.036% (n = 360,000); AID 504651; in the data active = potentiation above about 30%
# D1 agonist – activates the human D1 dopamine receptor. activation, % at 2 µM. HEK293 T-REx D1 cells, calcium flux, agonist mode. actives 1% (n = 360,000)
#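 Agonism was scored from calcium flux recorded over 180 s (1 read/s) after pintool compound addition, following a 10-cycle baseline. Cells were inducible force-coupled HEK293 TREx D1, plated overnight at 30 C and loaded with no-wash calcium dye.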
# USP1-UAF1 inh – inhibitors of human USP1/UAF1 deubiquitinase; actives 0.23% (n = 390,000); O94782; recombinant USP1/UAF1, Ub-Rhodamine cleavage fluorescence; Potency, µM (series often up to 57.1 µM), usual class: inhibitors; AID 743255; active = well fitted inhibition curve with a large enough effect; inconclusive = small, poorly fitted or top-dose-only effect; inactive = no such curve, though single readings can be large or run the other way; note: nearly all actives have a fitted effect of over 60% in size
# Target sequence (O94782 whole entry, looked up): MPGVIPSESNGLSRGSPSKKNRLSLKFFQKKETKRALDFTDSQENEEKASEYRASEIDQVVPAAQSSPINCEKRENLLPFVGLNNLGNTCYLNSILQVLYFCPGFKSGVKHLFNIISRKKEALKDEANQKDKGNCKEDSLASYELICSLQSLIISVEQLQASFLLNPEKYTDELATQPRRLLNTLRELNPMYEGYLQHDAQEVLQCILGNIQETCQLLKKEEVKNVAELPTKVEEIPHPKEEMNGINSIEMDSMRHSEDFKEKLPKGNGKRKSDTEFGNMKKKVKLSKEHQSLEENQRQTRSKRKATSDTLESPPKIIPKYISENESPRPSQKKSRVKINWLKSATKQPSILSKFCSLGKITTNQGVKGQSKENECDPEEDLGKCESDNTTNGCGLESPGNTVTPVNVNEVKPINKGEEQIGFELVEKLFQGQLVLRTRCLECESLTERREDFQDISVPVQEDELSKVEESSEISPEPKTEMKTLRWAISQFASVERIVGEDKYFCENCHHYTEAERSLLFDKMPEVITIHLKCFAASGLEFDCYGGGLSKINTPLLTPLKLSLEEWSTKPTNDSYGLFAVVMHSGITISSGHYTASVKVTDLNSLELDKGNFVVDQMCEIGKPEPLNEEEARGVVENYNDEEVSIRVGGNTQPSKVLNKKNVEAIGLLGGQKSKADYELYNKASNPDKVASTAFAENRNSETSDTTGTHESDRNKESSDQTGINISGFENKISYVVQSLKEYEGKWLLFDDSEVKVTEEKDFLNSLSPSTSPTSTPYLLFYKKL
#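 USP1/UAF1 complex at 1 nM was preincubated with compound for 15 min at room temperature, then Ub-Rho substrate (150nM final) was added. Fluorescence (480/540 nm) was read kinetically, 6 reads every 60 seconds.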
# TRHR PAM – allosterically enhances the human TRH receptor. P34981. TRHR cells, fluo-8 calcium fluorescence, EC20 TRH enhancement. enhancement, % at 2 µM. actives 0.66% (n = 360,000). AID 493056; in the data active = enhancement above about 30%
#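 Enhancer read-out: after compound pinning and an initial kinetic agonist-mode read, an EC20 of TRH (10 nM final) was injected and fluo-8 calcium signal (Ex 480/Em 530) followed at 1 s/cycle for 100 cycles in TRHR-expressing cells.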
# A number is an active result; . = inactive; ? = inconclusive; / = no result given. A selection: hits, their analogues and other compounds. The true share with any hit is near 4.4%. Cut-off read from the data, not from the text of the source, unless noted: active = activation above about 30%; inactive = the rest.
SMILES,TRHR agonist,D1 antag,D1 potentiator,D1 agonist,USP1-UAF1 inh,TRHR PAM
C[C@@H](NC(=O)[C@@H]1Cc2ccccc2CN1C(=O)OC(C)(C)C)C(=O)NC1CCCC1,.,-40.5,.,.,.,.
C/C(=N\NC(=O)CCCNc1ccccc1)c1ccncc1,.,.,.,.,?,.
Cn1c(CN2CCCCC2)nc2cc(NS(=O)(=O)c3ccc(Cl)cc3)ccc21,.,.,.,52,.,.
CCc1ccc(-c2nc(CN3CCC(C(=O)N4CCN(c5ccccn5)CC4)CC3)c(C)o2)cc1,.,-55,.,168,.,.
CCCC(=O)NCC1(N(C)C)CCCCC1,.,.,.,.,?,.
Cc1cccc(NC(=O)Cn2c(=O)oc3cc(S(=O)(=O)NC4CCCC4)ccc32)c1,.,.,.,.,?,.
Cc1c(C2=CCN(S(=O)(=O)c3ccc(CC(C)C)cc3)CC2)c2ccccc2n1CC(=O)N1CCCC1,.,.,.,38,?,.
Cc1cc2c(c(=O)n1-c1ccccc1)C1O[C@](c3ccsc3)(Cc3ccccc31)O2,.,.,.,.,/,.
Cc1cc(Br)ccc1NC(=O)C1CCN(S(=O)(=O)c2cccc3nsnc23)CC1,.,.,.,.,.,.
Fc1cccc(NC(=S)NCCc2ccccc2)c1,.,-38,.,.,.,.
CCOC(=O)N1CCC(NC(=O)CCCC(=O)O)CC1,.,-33,.,.,.,.
c1ccc(Nc2nc(N3CCCCC3)nc(N3CCNCC3)n2)cc1,.,.,.,42,.,.
CCC(CC)C(=O)Nc1ccc2nc(SCC(=O)N3CCCC3)sc2c1,.,.,.,.,.,.
CC(C)c1ccc(CN(C)C(=O)c2ccc(S(=O)(=O)NCc3ccco3)cc2)cc1,.,-30.4,.,.,.,.
COc1ccc(OC)c(CNC(=O)c2cc(=O)[nH]c3ccc(S(=O)(=O)N4CCCCC4C)cc23)c1 (centres undefined),.,.,.,.,.,.
O=S(=O)(c1cccc(F)c1)N1CCc2sccc2C1c1ccc(OC(F)(F)F)cc1 (centres undefined),.,-41,.,.,.,.
COc1ccc(-n2nc(C(=O)NCCc3cccc(C)c3)c3c4ccccc4n(C)c3c2=O)cc1Cl,.,.,.,.,.,.
CCn1cc(C(=O)OCC(=O)N2C(C)CCCC2C)c(=O)c2ccc(C)nc21 (centres undefined),.,.,.,.,.,.
Cc1cc(C)cc(NC(=O)CCc2nnc3n(C)c(=O)c4sccc4n23)c1,.,-46,.,.,.,.
COc1ccc(C)cc1Nc1n[n+](-c2ccccc2)c(-c2c(OC)ccc3ccccc23)s1,.,-91,.,46,.,.
COc1ccc(CCN(C)CCC(=O)Nc2cccc(C)c2)cc1OC,.,-33,.,.,.,.
O=C(NCCCNc1ccc(C(F)(F)F)cc1[N+](=O)[O-])c1ccc(Cl)cc1,.,.,.,.,.,.
CCn1c(=O)cc(OCC(=O)N(C)c2ccc(OC)cc2)c2ccccc21,.,.,.,.,.,.
O=C(O)CSc1nnc(-c2cccc(S(=O)(=O)N3CCOCC3)c2)n1-c1cccc(Cl)c1,.,-31.2,.,.,.,.
COc1ccccc1C(=O)Nc1nnc2n1CCS2,.,.,.,.,?,.
SMILES,TRHR agonist,D1 antag,D1 potentiator,D1 agonist,USP1-UAF1 inh,TRHR PAM
Cc1cccc(Cn2c(C)c(CNC3CCCCCC3)c(C(=O)O)c2C)c1,.,.,.,.,.,.
COc1ccc(CCNC(=O)c2cnc3sc(N4CCCC4)nn3c2=O)cc1OC,.,.,.,.,.,.
COP(=O)(OC)C(Nc1ccc([N+](=O)[O-])cc1)c1ccccc1 (centres undefined),.,.,.,.,.,.
O=C(COC(=O)CCC(=O)c1ccc(F)cc1)NCc1ccco1,.,-31.6,.,.,.,.
COc1ccc(CC(=O)OCC(=O)Nc2cccc(Cl)c2)cc1,.,.,.,.,.,.
O=C(c1cc2c(=O)oc3ccccc3c2s1)N1CCN(c2cccc(Cl)c2)CC1,.,.,.,.,.,.
O=C1/C(=C\c2cc(Cl)c(O)c(Cl)c2)SC(=S)N1Cc1ccccc1,188,-85,.,412,4µM,.
Cc1ccccc1CNC(=O)c1ccc(Cl)c([N+](=O)[O-])c1,.,-61,.,.,.,.
CCc1ccc(CNC(=O)CN2C(=O)C3CCCCN3c3ccc(C(=O)N4CCCC4)cc32)cc1 (centres undefined),.,.,.,.,?,.
Nc1ccc(N2CCCCC2)c2nonc12,.,.,.,.,4.5µM,.
O=C(Nc1ccccc1)Nc1ccc(Br)c(Cl)c1,.,-30.9,.,.,.,.
COC(=O)c1cnn2c1C(=O)N(Cc1cccs1)CC2,.,.,.,.,.,33.6
CSc1ncccc1C(=O)Nc1ccc(OC(F)(F)F)cc1,.,.,.,.,.,.
COc1cccc(Nc2ccc(-n3ccnc3)nn2)c1,.,-66,.,.,.,.
Cc1ccc(C(=O)c2sc(Nc3ccc(F)cc3)nc2N)c(C)c1,.,.,.,.,.,.
O=C(Nc1ccc(F)cc1)c1cccc(N2CCCS2(=O)=O)c1,.,.,.,.,?,.
CC1=NNC(=O)/C1=C\c1cn(-c2ccccc2)nc1-c1cccs1,.,-40,.,.,.,.
CN(C)S(=O)(=O)N1CCN(c2ccccc2Cl)CC1,.,.,.,.,.,.
CC1CCN(S(=O)(=O)c2ccc3c(c2)oc(=O)n3CC(=O)NCc2ccc(F)cc2)CC1,.,-56.7,.,87.3,.,.
NC(=O)c1ccccc1NC(=O)C1CCCN(c2ncnc3onc(-c4ccc(F)cc4)c23)C1 (centres undefined),.,.,.,.,.,.
Cc1ccc(OCCN2CCCC2)cc1,.,.,.,.,.,33.0
CCOC(=O)c1cc(C)sc1NC(=O)CN1CCN(C(=O)c2ccco2)CC1,.,.,.,.,.,.
Cc1ccc(NC(=O)CSc2nnc(COc3ccc(Cl)cc3)o2)c(C)c1,.,.,.,.,.,.
Cc1cccc(N2CCN(C(=O)CS(=O)(=O)c3cccc4nsnc34)CC2)c1C,.,.,.,.,.,.
[O-][n+]1cccc2c(Br)cc(Br)c(O)c21,.,.,.,.,?,.
CC1CCN(S(=O)(=O)c2cnc(Cl)c(Br)c2)CC1,.,.,.,56,.,.
CCc1nnc2c3ccccc3nc(Nc3ccc(F)c(Cl)c3)n12,.,.,.,.,.,.
Cc1ccc(C(=O)/C=C/Nc2ccc(S(=O)(=O)Nc3cc(C)nc(C)n3)cc2)cc1,.,-57,.,.,.,.
